Whole data set: some 81,000 sequences, median “one-hybrid fitness for binding parS DNA” near -0.17, cut for the highest 2% near 0.51. This excerpt belongs to a sample that is enriched for the highest values.
B1: Caulobacter ParB omega fusion; a variant is named by its letters at X, in order, B8GW30 (parent)
chain: MESVVVGEPGMSEGRRGLGRGLSALLGEVDAAPAQAPGEQLGGSREAPIEILQRNPDQPRRTFREEDLEDLSNSIREKGVLQPILVRPSPDTAGEYQIVAGERAWRAAQRAGLKTVPIMVRELDDLAVLEIGIIENVQRADLNVLEEALSYKVLMEKFERTQENIAQTIGKSXSHVANXMRLLXLPDEVQSYLVSGELTAXHARAIAAAADPVALAKQIIEGGLSVRETEALARKAPNLSAGKSKGGRPPRVKDTDTQALESDLSSVLGLDVSIDHRGSTGTLTITYATLEQLDDLCNRLTRGI

Variants of: B1
Assay: one-hybrid fitness for binding parS DNA (scaled: cognate 1, non-cognate 0); higher = stronger binding
Details: with parS DNA site
Summary of the method: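 Fitness here means the log change in variant-to-wild-type read ratio between plasmids sequenced before and after selection. That scale was set so cognate equals 1 and non-cognate equals 0. The selection was a bacterial one-hybrid screen of Caulobacter ParB libraries, four specificity codons randomised, in E. coli USO carrying a HIS3 reporter with the site 19 bp from the promoter, grown 48 hours at 37°C on M9-minus-histidine with 0.1 mM IPTG and 5 mM 3-AT.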

Row | Variant | one-hybrid fitness for binding parS DNA
1 | RVIF | ≤ 0.2
2 | RVPM | ≤ 0.2
3 | RVPK | ≤ 0.2
4 | RVPT | 0.529
5 | RVIQ | ≤ 0.2
6 | RVIT | 0.703
7 | CFTG | ≤ 0.2
8 | TTVP | ≤ 0.2
9 | PCIV | ≤ 0.2
10 | RNVA | 0.312
11 | RNNA | 0.529
12 | RNSA | 0.495
13 | RNQA | 0.489
14 | RNYA | 0.467
15 | RNDA | 0.354
16 | RNKA | 0.541
17 | RNRA | 0.534
18 | RNWA | 0.294
19 | CRFC | ≤ 0.2
20 | AKST | ≤ 0.2
21 | DDYL | ≤ 0.2
22 | DYFD | ≤ 0.2
23 | RYQR | ≤ 0.2
24 | QVQY | ≤ 0.2

Row | Variant | one-hybrid fitness for binding parS DNA
25 | RMTI | ≤ 0.2
26 | KKRY | ≤ 0.2
27 | IVRC | ≤ 0.2
28 | DLVM | ≤ 0.2
29 | RNDG | 0.679
30 | RNNH | ≤ 0.2
31 | RNDM | ≤ 0.2
32 | RNDK | ≤ 0.2
33 | RNNG | 0.948
34 | RNNN | 0.385
35 | LLYC | ≤ 0.2
36 | DVVM | ≤ 0.2
37 | PAYG | ≤ 0.2
38 | PDSP | ≤ 0.2
39 | THIF | ≤ 0.2
40 | ESHS | ≤ 0.2
41 | VADN | ≤ 0.2
42 | RPHS | ≤ 0.2
43 | RFHP | ≤ 0.2
44 | RFHS | 0.996
45 | RKHS | 0.832
46 | RKHN | 0.375
47 | RMHS | 0.979
48 | RCHD | ≤ 0.2

Row | Variant | one-hybrid fitness for binding parS DNA
49 | RMHD | ≤ 0.2
50 | RMHN | 0.482
51 | RCHS | 0.953
52 | RKHD | ≤ 0.2
53 | RFHH | ≤ 0.2
54 | SNSI | ≤ 0.2
55 | KYKR | ≤ 0.2
56 | WCAL | ≤ 0.2
57 | YGRT | ≤ 0.2
58 | RSHS | 1
59 | RAHD | ≤ 0.2
60 | RAHS | 0.985
61 | RSHH | ≤ 0.2
62 | RSHP | ≤ 0.2
63 | RAHN | 0.481
64 | WEGR | ≤ 0.2
65 | ADSS | ≤ 0.2
66 | ALSE | ≤ 0.2
67 | KLGY | ≤ 0.2
68 | RVAH | 0.225
69 | RVFD | ≤ 0.2
70 | RVAN | 0.452
71 | RVFS | 1.03
72 | RVFN | 0.399

Row | Variant | one-hybrid fitness for binding parS DNA
73 | RVAS | 1.01
74 | PPTK | ≤ 0.2
75 | IPLI | ≤ 0.2
76 | QGDC | ≤ 0.2
77 | PYSF | ≤ 0.2
78 | RMDW | ≤ 0.2
79 | RMYW | 0.216
80 | RMRW | 0.586
81 | RMKW | 0.694
82 | RCKW | 0.367
83 | RMVW | 0.23
84 | MALS | ≤ 0.2
85 | IADM | ≤ 0.2
86 | HDPK | ≤ 0.2
87 | FDHR | ≤ 0.2
88 | TTAR | ≤ 0.2
89 | QWPT | ≤ 0.2
90 | QFYR | ≤ 0.2
91 | VGKG | ≤ 0.2
92 | ATYA | ≤ 0.2
93 | DTRA | ≤ 0.2
94 | RTRA | 0.794
95 | NTRA | ≤ 0.2
96 | DTYA | ≤ 0.2

Row | Variant | one-hybrid fitness for binding parS DNA
97 | RTYA | 0.606
98 | NWKG | ≤ 0.2
99 | RVDE | ≤ 0.2
100 | TNYG | ≤ 0.2
101 | PHTE | ≤ 0.2
102 | MVER | ≤ 0.2
103 | GAIS | ≤ 0.2
104 | VHEV | ≤ 0.2
105 | RSRR | ≤ 0.2
106 | RDYG | ≤ 0.2
107 | RPRG | ≤ 0.2
108 | RSRG | 0.965
109 | RPYG | ≤ 0.2
110 | RDRG | ≤ 0.2
111 | RCRG | 0.927
112 | RCYG | 1.04
113 | RERG | 0.388
114 | EMQT | ≤ 0.2
115 | RTTM | 0.316
116 | HGTT | ≤ 0.2
117 | LGRI | ≤ 0.2
118 | DCMT | ≤ 0.2
119 | VQTR | ≤ 0.2
120 | RYWT | 0.787

Row | Variant | one-hybrid fitness for binding parS DNA
121 | RYCK | ≤ 0.2
122 | RYYT | 0.876
123 | RYYF | 0.22
124 | RYWD | ≤ 0.2
125 | RYYK | ≤ 0.2
126 | RYGK | ≤ 0.2
127 | RYGY | 0.42
128 | RYCQ | ≤ 0.2
129 | RYCT | 0.852
130 | RYWP | ≤ 0.2
131 | RYGT | 0.853
132 | TIPF | ≤ 0.2
133 | GWDS | ≤ 0.2
134 | DNAI | ≤ 0.2
135 | LTPR | ≤ 0.2
136 | DAHI | ≤ 0.2
137 | KFDS | ≤ 0.2
138 | TQIL | ≤ 0.2
139 | VNDP | 0.246
140 | RYNQ | ≤ 0.2
141 | RYSQ | ≤ 0.2
142 | RYNE | ≤ 0.2
143 | RYRQ | ≤ 0.2
144 | RYLP | ≤ 0.2

Row | Variant | one-hybrid fitness for binding parS DNA
145 | RYNT | 0.819
146 | RYSM | 0.302
147 | RYLN | 0.396
148 | RYRF | ≤ 0.2
149 | RYRT | 0.737
150 | RYST | 0.862
151 | RYLT | 0.911
152 | DRTC | ≤ 0.2
153 | SSMT | ≤ 0.2
154 | KHMR | ≤ 0.2
155 | VHNS | ≤ 0.2
156 | QCGM | ≤ 0.2
157 | MVQC | ≤ 0.2
158 | PQQE | ≤ 0.2
159 | MRLA | ≤ 0.2
160 | PVER | ≤ 0.2
161 | RYHT | 0.889
162 | RYHH | 0.213
163 | RYHP | ≤ 0.2
164 | RYDF | ≤ 0.2
165 | RYDR | ≤ 0.2
166 | RYDT | 0.79
167 | RYQQ | ≤ 0.2
168 | RYQT | 0.853

Row | Variant | one-hybrid fitness for binding parS DNA
169 | RYQY | 0.422
170 | VVQF | ≤ 0.2
171 | QNYM | ≤ 0.2
172 | DLKH | ≤ 0.2
173 | LLYM | ≤ 0.2
174 | LLNS | ≤ 0.2
175 | QAGT | ≤ 0.2
176 | RTPD | ≤ 0.2
177 | RTPT | 0.558
178 | RTPY | 0.221
179 | RTIT | 0.813
180 | RTIN | 0.355
181 | RTID | 0.203
182 | PDAC | ≤ 0.2
183 | RSWY | 0.422
184 | RTWY | 0.521
185 | RPWY | ≤ 0.2
186 | RAWY | 0.512
187 | RCWY | 0.513
188 | IEES | ≤ 0.2
189 | IWRM | ≤ 0.2
190 | RRIW | ≤ 0.2
191 | VLVG | ≤ 0.2
192 | RWLK | ≤ 0.2

Row | Variant | one-hybrid fitness for binding parS DNA
193 | RWHC | 0.733
194 | RWLC | 0.658
195 | RWGN | ≤ 0.2
196 | RWIN | ≤ 0.2
197 | RWGK | ≤ 0.2
198 | RWHQ | ≤ 0.2
199 | RWIC | 0.521
200 | RWHY | 0.275
201 | RWLM | ≤ 0.2
202 | RWGC | 0.61
203 | RWPC | 0.337
204 | CKVC | ≤ 0.2
205 | IMHG | ≤ 0.2
206 | QMQR | ≤ 0.2
207 | ATLN | ≤ 0.2
208 | RPRL | ≤ 0.2
209 | ASCK | ≤ 0.2
210 | TRPS | ≤ 0.2
211 | GPIF | ≤ 0.2
212 | WAKY | ≤ 0.2
213 | RWCD | ≤ 0.2
214 | RWRD | ≤ 0.2
215 | RWRC | 0.895
216 | RWQQ | ≤ 0.2

Row | Variant | one-hybrid fitness for binding parS DNA
217 | RWCK | ≤ 0.2
218 | RWSY | 0.338
219 | RWQR | ≤ 0.2
220 | RWCC | 0.636
221 | RWSC | 0.788
222 | RWSK | ≤ 0.2
223 | RWRH | 0.223
224 | RWQC | 0.73
225 | ADHG | ≤ 0.2
226 | DYYC | ≤ 0.2
227 | LWRS | ≤ 0.2
228 | VTPY | ≤ 0.2
229 | PYRW | ≤ 0.2
230 | MYTG | ≤ 0.2
231 | RWYD | ≤ 0.2
232 | RWWC | 0.521
233 | RWWM | ≤ 0.2
234 | RWYC | 0.662
235 | RWYP | ≤ 0.2
236 | NWWC | ≤ 0.2
237 | GTFW | ≤ 0.2
238 | SPEV | ≤ 0.2
239 | GWNS | ≤ 0.2
240 | RHRR | ≤ 0.2

Row | Variant | one-hybrid fitness for binding parS DNA
241 | RHNP | ≤ 0.2
242 | RHSD | ≤ 0.2
243 | RHDY | 0.397
244 | RHSH | ≤ 0.2
245 | RHRQ | ≤ 0.2
246 | RHDC | 0.878
247 | RHSC | 0.924
248 | RHDM | 0.254
249 | RHRC | 0.879
250 | RHNC | 0.871
251 | RHNN | 0.386
252 | GRGR | ≤ 0.2
253 | PQPN | ≤ 0.2
254 | DESG | ≤ 0.2
255 | ATAA | ≤ 0.2
256 | TIDL | ≤ 0.2
257 | FQIS | ≤ 0.2
258 | YIVC | ≤ 0.2
259 | CDYG | ≤ 0.2
260 | TKDN | ≤ 0.2
261 | ASNP | ≤ 0.2
262 | RHHC | 0.934
263 | RHCC | 0.869
264 | RHLY | 0.428

Row | Variant | one-hybrid fitness for binding parS DNA
265 | RHLC | 0.928
266 | RHCF | ≤ 0.2
267 | RHYR | ≤ 0.2
268 | RHLK | ≤ 0.2
269 | RHCY | 0.371
270 | RHHM | 0.266
271 | RHHY | 0.4
272 | RHYC | 0.92
273 | RHYF | 0.211
274 | WTHL | ≤ 0.2
275 | QEVD | ≤ 0.2
276 | DTTH | ≤ 0.2
277 | VQAA | ≤ 0.2
278 | DVLS | ≤ 0.2
279 | THPF | ≤ 0.2
280 | RYFG | 0.932
281 | RYAQ | ≤ 0.2
282 | RYFM | 0.264
283 | RYAG | 0.982
284 | RYAY | 0.425
285 | RYFY | 0.43
286 | VACC | ≤ 0.2
287 | TPLH | ≤ 0.2
288 | GCSG | ≤ 0.2

Row | Variant | one-hybrid fitness for binding parS DNA
289 | IIPI | ≤ 0.2
290 | PYAK | ≤ 0.2
291 | IRPT | ≤ 0.2
292 | RQEN | 0.379
293 | RQEG | 0.89
294 | RQER | ≤ 0.2
295 | RQES | 0.962
296 | RQEP | ≤ 0.2
297 | RQEM | 0.255
298 | RQEC | 0.829
299 | RQEQ | 0.223
300 | RQEK | ≤ 0.2
301 | RQET | 0.719
302 | RQED | ≤ 0.2
303 | RQEH | 0.281
304 | KSGF | ≤ 0.2
305 | HSSQ | ≤ 0.2
306 | MISR | ≤ 0.2
